The source of these data is PubChem BioAssay (EPA / NIEHS).

What all share (conditions): mRNA level, 48 h; actives raise or lower the signal
Read-out in assay [1]: succinate dehydrogenase complex iron sulfur subunit B (SDHB), SDHB (gene 6390)
Description: LTEA_HepaRG_SDHB: Life Technologies and Expression Analysis (LTEA) Assay for succinate dehydrogenase complex iron sulfur subunit B (SDHB) using HepaRG (AID 2283528). An outline of the steps: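 HepaRG, 48 h exposure, 8-pt half-log series from 100 uM in 0.5% DMSO, duplicates. Readout: SDHB mRNA by Fluidigm qRT-PCR vs housekeeping genes; bidirectional fit relative to DMSO.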

Read-out in assay [2]: Signal transducer and activator of transcription 3 (Homo sapiens) (UniProt P40763)
Description: LTEA_HepaRG_STAT3: Life Technologies and Expression Analysis (LTEA) Assay for Signal transducer and activator of transcription (STAT3) using HepaRG (AID 2283529). An outline of the steps:
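In this transcriptional endpoint, HepaRG cultures receive test chemicals at up to 100 uM for 48 h, tested in duplicate. STAT3 mRNA is normalized to ACTB, GAPDH and POLR2A.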

Read-out in assay [3]: solute carrier (SLCO1B1), SLCO1B1 (gene 10599)
Put plainly: LTEA_HepaRG_SLCO1B1: Life Technologies and Expression Analysis (LTEA) Assay for solute carrier (SLCO1B1) using HepaRG (AID 2283530). An outline of the steps:
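SLCO1B1 transcript read by qRT-PCR (Fluidigm arrays), normalized to three housekeeping genes, after 48 h chemical exposure of HepaRG cells; bidirectional concentration-response fitting versus 0.5% DMSO baseline. Eight-point half-log series, maximum 100 uM.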

Read-out in assay [4]: sulfotransferase 2A1 (SULT2A1), SULT2A1 (gene 6822)
Description: LTEA_HepaRG_SULT2A1: Life Technologies and Expression Analysis (LTEA) Assay for sulfotransferase 2A1 (SULT2A1) using HepaRG (AID 2283531). Summed up: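 HepaRG, 48 h chemical exposure, 8-pt half-log curve from 100 uM in 0.5% DMSO, duplicates. Readout: TaqMan qRT-PCR of SULT2A1 mRNA, housekeeping-normalized. Bidirectional fit vs DMSO baseline.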

Read-out in assay [5]: Transforming Growth Factor (TGFA), TGFA (gene 7039)
Description: LTEA_HepaRG_TGFA: Life Technologies and Expression Analysis (LTEA) Assay for Transforming Growth Factor (TGFA) using HepaRG (AID 2283532). Summed up:
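Gene expression of TGFA was quantified by qRT-PCR after human HepaRG cells were treated for 48 h with test chemicals (eight concentrations, highest 100 uM, 0.5% DMSO). Activity in either direction was fitted relative to DMSO.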

Read-out in assay [6]: Transforming Growth Factor (TGFB1), TGFB1 (gene 7040)
Description: LTEA_HepaRG_TGFB1: Life Technologies and Expression Analysis (LTEA) Assay for Transforming Growth Factor (TGFB1) Transporter using HepaRG (AID 2283533). An outline of the steps: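 qRT-PCR readout of TGFB1 transcript in HepaRG lysates, normalized to three housekeeping genes; gain or loss of signal fitted relative to 0.5% DMSO vehicle. Exposure: 48 h, 8-point curve from 100 uM, duplicate wells.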

Read-out in a further assay: TIMP1, TIMP1 (gene 7076)
Description: LTEA_HepaRG_TIMP1: Life Technologies and Expression Analysis (LTEA) Assay for TIMP1 using HepaRG (AID 2283534).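 Note: TaqMan qRT-PCR signal normalized to ACTB GAPDH and POLR2A housekeeping genes.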 Summed up: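 HepaRG, 48 h exposure, 8-pt half-log series from 100 uM in 0.5% DMSO, duplicates; TIMP1 transcript by Fluidigm qRT-PCR, housekeeping-normalized; bidirectional curve fit vs DMSO baseline.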

Read-out in assay [7]: Tumor necrosis factor receptor 1 (TNFRSF1A), TNFRSF1A (gene 7132)
Put plainly: LTEA_HepaRG_TNFRSF1A: Life Technologies and Expression Analysis (LTEA) Assay for Tumor necrosis factor receptor 1 (TNFRSF1A) using HepaRG (AID 2283535). Summed up: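 HepaRG, 48 h plating then 48 h chemical exposure, serum-free induction media; 8-pt CRC from 100 uM, half-log, 0.5% DMSO vehicle, duplicates. Readout: TaqMan qRT-PCR (Fluidigm), housekeeping-gene normalized; bidirectional fit vs DMSO.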

Read-out in assay [8]: Thyroid Hormone Responsive (THRSP), THRSP (gene 7069)
Put plainly: LTEA_HepaRG_THRSP: Life Technologies and Expression Analysis (LTEA) Assay for Thyroid Hormone Responsive (THRSP) using HepaRG (AID 2283536). Summed up:
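Cell model: human HepaRG, approx. 100,000 cells/well, 0.5% DMSO vehicle. Exposure lasts 48 h; phenobarbital 1 mM serves as induction positive control. Gene expression is measured by qRT-PCR against three endogenous control genes.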

Read-out in assay [9]: Cellular tumor antigen p53 (Homo sapiens) (UniProt P04637)
Put plainly: LTEA_HepaRG_TP53: Life Technologies and Expression Analysis (LTEA) Assay for Tumor Protein P53 (TP53) using HepaRG (AID 2283537). An outline of the steps:
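HepaRG, 48 h exposure, top 100 uM, half-log 8-point, 0.5% DMSO vehicle, duplicates. Read: TP53 mRNA by TaqMan qRT-PCR, normalised to ACTB/GAPDH/POLR2A; bidirectional fit vs DMSO.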

Calls of active or inactive are those of the source. Rule for the calls: active = hit-call score of the fitted dose curve at least 0.9, where 1 is the maximum; inactive = score below 0.9.

Sequence of Cellular tumor antigen p53 (Homo sapiens) (P04637 whole entry, looked up): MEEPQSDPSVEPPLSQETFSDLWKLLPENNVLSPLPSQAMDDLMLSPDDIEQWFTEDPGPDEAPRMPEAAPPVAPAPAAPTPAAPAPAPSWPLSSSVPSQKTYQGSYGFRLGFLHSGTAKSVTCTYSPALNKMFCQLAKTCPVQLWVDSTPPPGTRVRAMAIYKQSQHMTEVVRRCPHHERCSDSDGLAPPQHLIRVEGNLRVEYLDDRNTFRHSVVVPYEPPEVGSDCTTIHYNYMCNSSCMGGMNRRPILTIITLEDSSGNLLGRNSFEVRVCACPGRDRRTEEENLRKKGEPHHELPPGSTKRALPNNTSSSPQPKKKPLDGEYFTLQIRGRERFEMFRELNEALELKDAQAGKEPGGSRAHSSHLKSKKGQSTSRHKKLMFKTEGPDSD
Sequence of Signal transducer and activator of transcription 3 (Homo sapiens) (P40763 whole entry, looked up): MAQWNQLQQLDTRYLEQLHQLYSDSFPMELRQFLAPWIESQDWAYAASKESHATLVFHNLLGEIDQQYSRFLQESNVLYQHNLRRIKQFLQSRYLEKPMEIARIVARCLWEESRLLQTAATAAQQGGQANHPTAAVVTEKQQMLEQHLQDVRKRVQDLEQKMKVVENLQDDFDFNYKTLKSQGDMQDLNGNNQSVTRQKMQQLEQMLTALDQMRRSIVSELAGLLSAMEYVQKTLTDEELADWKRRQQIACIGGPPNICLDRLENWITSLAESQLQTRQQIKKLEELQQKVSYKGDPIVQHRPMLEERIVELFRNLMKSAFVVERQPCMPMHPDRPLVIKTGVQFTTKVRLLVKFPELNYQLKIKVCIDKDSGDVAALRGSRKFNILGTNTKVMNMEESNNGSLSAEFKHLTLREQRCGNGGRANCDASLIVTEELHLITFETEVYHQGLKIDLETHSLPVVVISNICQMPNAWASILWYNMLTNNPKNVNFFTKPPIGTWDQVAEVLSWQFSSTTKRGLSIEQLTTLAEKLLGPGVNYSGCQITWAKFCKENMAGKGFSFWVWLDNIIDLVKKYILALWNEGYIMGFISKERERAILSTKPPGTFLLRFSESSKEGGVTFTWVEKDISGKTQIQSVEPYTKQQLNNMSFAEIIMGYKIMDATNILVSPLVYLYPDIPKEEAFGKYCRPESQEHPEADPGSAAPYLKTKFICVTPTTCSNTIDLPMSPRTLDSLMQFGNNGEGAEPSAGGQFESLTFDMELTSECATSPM

The AC50 is the midpoint of the concentration-response curve, whichever way the signal moves. With `CON=C(C(=O)OC)c1ccccc1CON=C(C)c1cccc(C(F)(F)F)c1`, the result in assay [1], in assay [2], in assay [3], in assay [4], in assay [5] and in assay [6] was inactive. Besides, the outcome with TIMP1, TIMP1 (gene 7076) is “inactive”; in [7] it was “inactive”; in assay [9], “inactive”. The AC50 in assay [8] is 50 µM (active).
On to `CCOP(=O)(NC(C)C)Oc1ccc(SC)c(C)c1` (stereo not drawn), for which the call in assay [1], in [2], in [3], in assay [4], in assay [5] and in assay [6] was inactive. Further, the outcome with TIMP1, TIMP1 (gene 7076) is “inactive”; in assay [7] it was “inactive”; in assay [8], “inactive”; in assay [9], “inactive”.
As to `O=c1ccc(=O)[nH][nH]1`, the call in assay [1], in assay [2], in assay [3], in assay [4], in assay [5] and in assay [6] was inactive. Further, the outcome with TIMP1, TIMP1 (gene 7076) was “inactive”; in [7], “inactive”; in assay [8] it was “inactive”; in [9] it was “inactive”.
For `CCOC(=O)COc1cc(-c2nn(C)c(OC(F)F)c2Cl)c(F)cc1Cl`, the outcome in [1], in [2], in [3], in [4], in assay [5] and in assay [6] was inactive. The outcome with TIMP1, TIMP1 (gene 7076) is “inactive”; in assay [7] it was “inactive”; in assay [8], “inactive”; in assay [9] it was “inactive”.
`C#CC(C)(C)NC(=O)c1cc(Cl)cc(Cl)c1`: the compound was classed as inactive in assay [1], in assay [2], in assay [3], in assay [4], in assay [5] and in [6]. Besides, the outcome in the assay with TIMP1, TIMP1 (gene 7076) is “inactive”; in assay [7] it was “inactive”; in [8] it was “inactive”; in assay [9], “inactive”.
For the compound `CCCSP(=O)(OCC)Oc1ccc(Br)cc1Cl` (stereo not drawn), the outcome in [1], in assay [2], in assay [3], in [4], in assay [5] and in assay [6] was inactive. For the same compound, the outcome in the assay with TIMP1, TIMP1 (gene 7076) was “inactive”; in assay [7] it was “inactive”; in assay [8], “inactive”; in [9], “inactive”.
Consider `CCOP(=S)(OCC)SCCSCC`, for which the outcome in assay [1] is “inactive”; in assay [3], “inactive”; in [4] it was “inactive”; in [5], “inactive”; in [6] it was “inactive”; with TIMP1, TIMP1 (gene 7076), “inactive”. Further, the compound was called inactive in assay [7], in assay [8] and in assay [9].
Turning to `CCCCOC(=O)c1ccccc1C(=O)O`, the call in assay [1], in assay [2], in assay [3], in assay [4], in [5] and in assay [6] was inactive. In addition, the outcome in the assay with TIMP1, TIMP1 (gene 7076) is “inactive”; in assay [7], “inactive”; in assay [8], “inactive”; in assay [9] it was “inactive”.
As to `CSc1nnc(C(C)(C)C)c(=O)n1N`, the outcome in [1], in assay [2], in [3], in [4], in assay [5] and in assay [6] was inactive. For the same compound, the outcome in the assay with TIMP1, TIMP1 (gene 7076) is “inactive”; in [7], “inactive”; in assay [8], “inactive”; in assay [9], “inactive”.
For the compound `CCCCOC(=O)[C@@H](C)Oc1ccc(Oc2ccc(C#N)cc2F)cc1`, the call in [1], in assay [2], in [3], in assay [4], in assay [5] and in assay [6] was inactive. Also, the outcome in the assay with TIMP1, TIMP1 (gene 7076) is “inactive”; in assay [7], “inactive”; in assay [8] it was “inactive”; in [9] it was “inactive”.
`CCOP(=O)(OCC)Oc1cc(C)nc(C(C)C)n1`: the outcome in assay [1], in [2], in [3], in assay [4], in assay [5] and in [6] was inactive. Moreover, the outcome was “inactive” with TIMP1, TIMP1 (gene 7076); “inactive” in assay [7]; “inactive” in assay [8]; “inactive” in [9].
For the compound `FC(F)C(F)(F)OCC(Cn1cncn1)c1ccc(Cl)cc1Cl` (stereo not drawn), the outcome in assay [1] is “inactive”; with TIMP1, TIMP1 (gene 7076), “inactive”. The half-maximal activity concentration (AC50) was 70.4 µM (active) in assay [3]; 53.8 µM (active) in assay [4]; 62.2 µM (active) in assay [5]; 28.8 µM (active) in assay [6]; 49.8 µM (active) in assay [7]; 3.87 µM (active) in assay [8]. Further, the half-maximal activity concentration (AC50) in assay [9] is 31.5 µM (active).
Consider `COc1cccc(C(=O)NN(C(=O)c2cc(C)cc(C)c2)C(C)(C)C)c1C`, for which the outcome in [1] is “inactive”; in assay [3], “inactive”; in [5], “inactive”; in assay [6], “inactive”; with TIMP1, TIMP1 (gene 7076), “inactive”; in assay [7] it was “inactive”. Also, in assay [9], the call was inactive. For the same compound, the half-maximal activity concentration (AC50) in [2] is 5.4 µM (active); in assay [4], 32.5 µM (active); in [8], 12.2 µM (active).
As for `CN1COCN(Cc2cnc(Cl)s2)C1=N[N+](=O)[O-]`, the compound was classed as inactive in assay [1], in assay [2], in assay [3], in [4], in assay [5] and in assay [6]. Also, the outcome in the assay with TIMP1, TIMP1 (gene 7076) was “inactive”; in [7], “inactive”; in assay [8], “inactive”; in assay [9], “inactive”.
With `CCOP(=S)(OCC)Oc1ccc2c(C)c(Cl)c(=O)oc2c1`, the compound was classed as inactive in assay [1], in assay [2], in assay [3], in assay [4], in [5] and in assay [6]. The outcome with TIMP1, TIMP1 (gene 7076) is “inactive”; in assay [7], “inactive”; in assay [9], “inactive”. The AC50 in assay [8] is 14.8 µM (active).
For the compound `CCOP(=S)(OCC)OC(Cl)C(Cl)(Cl)Cl` (stereo not drawn), the compound was called inactive in assay [1], in [2], in assay [3], in assay [4], in assay [5] and in [6]. The outcome with TIMP1, TIMP1 (gene 7076) is “inactive”; in assay [7] it was “inactive”; in [8] it was “inactive”; in [9], “inactive”.
